Source: PubChem BioAssay (NCATS)
Inconclusive results are not listed. A number with no mark means an inactive call. Active and inactive are the calls of the source. Calls follow the shape of the dose curve; as a rule, active = well fitted inhibition curve with a large enough effect; inconclusive = small, poorly fitted or top-dose-only effect; inactive = flat fitted curve, though single readings scatter.

Biological target: Ubiquitin carboxyl-terminal hydrolase 1 (Homo sapiens) (UniProt O94782)
Assay: Inhibitors of USP1/UAF1: Pilot qHTS (AID 504865); also: nearly all actives have a fitted effect of over 35% in size;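 as to activity change, negative = inhibition: rhodamine fluorescence freed from ubiquitin-rhodamine substrate followed over time; top concentration of the series differs between compounds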
Details: purified USP1/UAF1, Ub-rhodamine cleavage fluorescence; series mostly up to 114 µM; activity change, negative = inhibition: at the top concentration
Source text: Deubiquitinating enzymes (DUBs) are a class of enzymes that can cleave isopeptide bond formed between the C-terminal carboxylate of ubiquitin and a lysine side-chain amino group on the target protein. Among them, ubiquitin specific proteases (USPs) constitute the largest DUB family. Human USPs are emerging as promising targets for pharmacological intervention because of their connection to a number of human diseases, including prostate, colon and breast cancer (1, 2), pediatric acute lymphoblastic leukemia (3), and familial cylindromatosis (4). The advantage of inhibiting USPs lies in the potential specificity of therapeutic intervention that can lead to better efficacy and reduce nonspecific side effects.
In a collaboration between the University of Delaware and the NIH Chemical Genomics Center, a high-throughput screen assay was developed to screen for USP1/UAF1 inhibitors. This miniaturized assay has a fluorescent read-out and is used to screen the NIH Molecular Libraries Small Molecule Repository (MLSMR) in order to identify a small molecule that inhibits USP1.
NIH Chemical Genomics Center [NCGC]
NIH Molecular Libraries Probe Centers Network [MLPCN]
Assay Submitter (PI): Zhihao Zhuang, University of Delaware
1. Priolo, C., et al. (2006) The isopeptidase USP2a protects human prostate cancer from apoptosis. Cancer Res 66, 8625-8632
2. Popov, N., et al. (2007) The ubiquitin-specific protease USP28 is required for MYC stability. Nat Cell Biol 9, 765-774
3. De Pitta, C., et al. (2005) A leukemia-enriched cDNA microarray platform identifies new transcripts with relevance to the biology of pediatric acute lymphoblastic leukemia. Haematologica 90, 890-898
4. Kovalenko, A., et al. (2003) The tumour suppressor CYLD negatively regulates NF-kappaB signalling by deubiquitination. Nature 424, 801-805
3 microliters of reagents (buffer in columns 3 and 4 as negative control and 1nM USP1/UAF1 complex in columns 1, 2, and 5-48) are dispensed into Greiner black solid bottom 1536-well assay plates. Compounds are then transferred via Kalypsys pin tool equipped with 1536-pin array (10nl slotted pins, V&P Scientific, San Diego, CA). Following an incubation step of 15 min at room temperature, 1ul of Ub-Rho substrate (150nM final concentration) is added to initiate the reaction. The plates are immediately centrifuged at 1000 rpm for 15 seconds, and subsequently transferred to a ViewLux high-throughput CCD imager (PerkinElmer) wherein kinetic measurements of fluorescence are acquired using 480 nm excitation/540 nm emission filter set (6 reads every 60 seconds, see Table 1). All reagents are diluted in an assay buffer consisting of 50mM HEPES (pH 7.8), 0.5mM EDTA, 0.1 mg/ml BSA, 1mM TCEP, and 0.01% Tween-20.
% is scaled to controls: 0 for no effect and ±100 for the full control effect; potency is read from the fitted curve at half-maximal effect.

Ubiquitin carboxyl-terminal hydrolase 1 (Homo sapiens), sequence (O94782 whole entry, looked up): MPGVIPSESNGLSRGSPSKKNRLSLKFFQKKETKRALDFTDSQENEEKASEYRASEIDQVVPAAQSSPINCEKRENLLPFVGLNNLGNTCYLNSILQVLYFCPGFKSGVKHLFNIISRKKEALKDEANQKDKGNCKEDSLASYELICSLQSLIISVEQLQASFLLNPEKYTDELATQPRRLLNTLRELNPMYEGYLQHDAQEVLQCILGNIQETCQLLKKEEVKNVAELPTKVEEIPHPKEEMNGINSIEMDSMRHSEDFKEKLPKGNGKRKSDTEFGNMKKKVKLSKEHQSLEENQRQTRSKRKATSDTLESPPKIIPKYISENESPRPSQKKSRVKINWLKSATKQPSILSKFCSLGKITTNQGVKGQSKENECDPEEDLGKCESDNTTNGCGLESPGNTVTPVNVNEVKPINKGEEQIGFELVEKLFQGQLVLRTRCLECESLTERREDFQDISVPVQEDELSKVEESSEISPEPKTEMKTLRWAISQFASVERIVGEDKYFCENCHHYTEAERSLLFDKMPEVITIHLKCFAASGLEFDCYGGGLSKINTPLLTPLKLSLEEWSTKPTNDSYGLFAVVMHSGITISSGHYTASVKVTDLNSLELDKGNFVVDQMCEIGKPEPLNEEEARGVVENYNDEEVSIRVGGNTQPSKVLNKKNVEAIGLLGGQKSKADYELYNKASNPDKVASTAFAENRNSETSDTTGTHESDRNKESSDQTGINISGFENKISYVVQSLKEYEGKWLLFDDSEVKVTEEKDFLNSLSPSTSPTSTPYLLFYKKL

Compound | activity change, negative = inhibition | Potency
NCCN | -5.82% | –
OCCOCCOCCO | -3.37% | –
[O]=[Bi][O][Bi]=[O] | 0.348% | –
OC[C@H]1O[C@@H]2O[C@H]3[C@H](O)[C@@H](O)[C@@H](O[C@H]4[C@H](O)[C@@H](O)[C@@H](O[C@H]5[C@H](O)[C@@H](O)[C@@H](O[C@H]6[C@H](O)[C@@H](O)[C@@H](O[C@H]7[C@H](O)[C@@H](O)[C@@H](O[C@H]1[C@H](O)[C@H]2O)O[C@@H]7CO)O[C@@H]6CO)O[C@@H]5CO)O[C@@H]4CO)O[C@@H]3CO | -4.19% | –
CC(C)OC(=O)Nc1ccc2nc(-c3cscn3)[nH]c2c1 | -12.6% | –
CC(C)(Oc1ccc(C2CCCc3ccccc32)cc1)C(=O)O (stereo not given) | -3.14% | –
O=C(CCCCCCCCCCCCC1CCCC1)Nc1ccc(S(=O)(=O)c2ccc(NC(=O)CCCCCCCCCCCCC3CCCC3)cc2)cc1 | 20.7% | –
CC1CC(O)CC(C)(C)C1 (stereo not given) | -5.89% | –
OCc1ccccc1 | -5.39% | –
COc1ccccc1N1CCN(CCCC(=O)c2ccc(F)cc2)CC1 | -5.3% | –
CCCc1ccc(C(=O)O)cc1 | -0.983% | –
CCC(O)c1ccccc1 (stereo not given) | -5.34% | –
CN(C)C(=O)CCSC(SCCC(=O)O)c1cccc(/C=C/c2ccc3ccc(Cl)cc3n2)c1 (stereo not given) | – | 50.1 µM (active)
Cc1ccc(C(C)(C)c2ccc(C)cc2)cc1 | -9.44% | –
CN(C)CCCSc1ccccc1NC(=O)/C=C/c1ccccc1 | -6.82% | –
CSCCC(N)C(=O)O (stereo not given) | -3.81% | –
O=S(=O)(O)CC(S)CS (stereo not given) | -9.27% | –
COC(=O)CCC[N+](C)(C)C | -3.54% | –
CN1c2c(nc(N)[nH]c2=O)NCC1CNc1ccc(C(=O)NC(CCC(=O)O)C(=O)O)cc1 (stereo not given) | -7.34% | –
C[C@]12CCC(=O)C[C@@H]1CC[C@@H]1[C@@H]2CC[C@]2(C)C=CC[C@@H]12 | -6.37% | –

Compound | activity change, negative = inhibition | Potency
O=P(O)(O)O | -1.05% | –
CC(=O)Nc1ccc(OC(C)=O)cc1 | -5.59% | –
CCOC(=O)c1c[nH]c2cc(OCC(C)C)c(OCC(C)C)cc2c1=O | -6.26% | –
CC(C)O | 2.15% | –
CCCCO | -0.322% | –
NC(N)=NCC1COc2ccccc2O1 (stereo not given) | -3.37% | –
CN(CCO)CC(O)Cn1cnc2c1c(=O)n(C)c(=O)n2C (stereo not given) (tested in a mixture with another compound) | -5.85% | –
O=C1CCC(c2ccccc2)(C2CCN(Cc3ccccc3)CC2)C(=O)N1 (stereo not given) | -11.3% | –
CC1(C)S[C@@H]2[C@H](NC(=O)C3(N)CCCCC3)C(=O)N2[C@H]1C(=O)O | -13.6% [at 54.9 µM] | –
CC(=O)N[C@@H]1C(O[C@H]2O[C@H](C(=O)O)C(O)[C@H](O)[C@H]2O)[C@H](O)[C@@H](CO)O[C@H]1O[C@@H]1C(C(=O)O)O[C@@H](O[C@H]2[C@H](O)[C@@H](CO)OC(O)[C@@H]2NC(C)=O)[C@H](O)[C@H]1O (stereo not given in full) | 1.36% | –
NC(N)=O | – | inactive
O=C(O)CC/C=C\CC[C@@H]1[C@@H](N2CCCCC2)[C@@H](O)C[C@@H]1OCc1ccc(-c2ccccc2)cc1 | -6.16% | –
O=C1c2ccccc2C(=O)C1c1ccc(Cl)cc1 | -11.6% | –
CC(CCc1ccc(O)cc1)NCC(O)c1ccc(O)cc1 (stereo not given) | -3.83% | –
C[Se]CC[C@H](N)C(=O)O | -5.97% | –
CC(CNC(=O)c1cccnc1)NC(=O)c1cccnc1 (stereo not given) | -10.2% | –
Cc1ncc(C[n+]2csc(CCOP(=O)(O)O)c2C)c(N)n1 | -5.84% | –
CCCCCCCCCCCCCCCCCCCCCC(=O)Nc1ccn([C@@H]2O[C@H](CO)[C@@H](O)[C@@H]2O)c(=O)n1 | -2.04% | –
CCCCCCCCCCCC(=O)N(CCO)CCO | -14.5% | –
O.O.O.O.O.O.O.O=S(=O)([O-])[O-].[Co+2] | 3.5% | –
